Reference: PubChem BioAssay (NCATS)
Inconclusive results are not listed. The source made the active and inactive calls. Unless noted, the call rests on the fitted dose curve; in most records, active means well fitted curve in the direction sought with a large enough effect; inconclusive means small, poorly fitted or top-dose-only effect, or another doubt; inactive means no such curve, though single readings can be large; an effect the other way counts as inactive or inconclusive.

Key:
[1] = AP1 Signaling Pathway (AID 357; active means well fitted curve in either direction with a large enough effect, not every such curve was filed as active;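 further: ME-180 reporter cells stimulated with EGF at its EC50 level; on the % scale 0 is the no-effect control and ±100 the full control effect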)
How it was run: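 Read-out was the 460nm/530nm emission ratio (excitation 405nm) after CCF4 loading for 2.5 hours at room temperature. Cells carried an AP-1-driven beta-lactamase reporter, were stimulated with EC50 EGF plus compound for 5 hours, and AC50 values came from titrations.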

[2] = NFAT Signaling Pathway (AID 444; active means well fitted curve in either direction with a large enough effect, not every such curve was filed as active;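 further: carbachol stimulus at about its EC50 of 1 µM final; on the % scale 0 is the no-effect control and ±100 the full control effect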); settings: Jurkat NFAT-bla M1, carbachol, beta-lactamase ratio, 5 h; at 7.69 µM (top of the series)
How it was run: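 Jurkat cells with NFAT-driven β-lactamase reporter and co-expressed M1 receptor, stimulated with carbachol (final 1 uM, ~EC50), compound titration, 5 h at 37 °C. CCF4 loaded 1 h at RT; 460/530 nm ratio gave %activity and AC50.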

[3] = Stat Signaling Pathway (AID 446; active means well fitted curve in either direction with a large enough effect, not every such curve was filed as active;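 further: ME-180 cervical cancer cells given 40 pM IL-6 alongside compound; SIE-controlled beta-lactamase reporter measured as 460/530 nm FRET emission ratio; on the % scale 0 is the no-effect control and ±100 the full control effect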)
How it was run: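 Overnight-plated ME-180 cells bearing a STAT Inducible Element beta-lactamase reporter; 5 h co-exposure to compound and 40 pM IL-6; values normalized to 300 pM IL-6 and 125 nM JAK inhibitor controls.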

[4] = molecular target: Glucocorticoid receptor (Homo sapiens) (UniProt P04150); assay: GR-EFC Redistribution (AID 451; calls by dose curve; further: potency means the concentration at half of the fitted maximal effect); settings: CHO-K1 GR-EFC translocation, beta-gal luminescence, 2 h
Sequence of Glucocorticoid receptor (Homo sapiens) (P04150 whole entry, looked up, the tested form may be a part): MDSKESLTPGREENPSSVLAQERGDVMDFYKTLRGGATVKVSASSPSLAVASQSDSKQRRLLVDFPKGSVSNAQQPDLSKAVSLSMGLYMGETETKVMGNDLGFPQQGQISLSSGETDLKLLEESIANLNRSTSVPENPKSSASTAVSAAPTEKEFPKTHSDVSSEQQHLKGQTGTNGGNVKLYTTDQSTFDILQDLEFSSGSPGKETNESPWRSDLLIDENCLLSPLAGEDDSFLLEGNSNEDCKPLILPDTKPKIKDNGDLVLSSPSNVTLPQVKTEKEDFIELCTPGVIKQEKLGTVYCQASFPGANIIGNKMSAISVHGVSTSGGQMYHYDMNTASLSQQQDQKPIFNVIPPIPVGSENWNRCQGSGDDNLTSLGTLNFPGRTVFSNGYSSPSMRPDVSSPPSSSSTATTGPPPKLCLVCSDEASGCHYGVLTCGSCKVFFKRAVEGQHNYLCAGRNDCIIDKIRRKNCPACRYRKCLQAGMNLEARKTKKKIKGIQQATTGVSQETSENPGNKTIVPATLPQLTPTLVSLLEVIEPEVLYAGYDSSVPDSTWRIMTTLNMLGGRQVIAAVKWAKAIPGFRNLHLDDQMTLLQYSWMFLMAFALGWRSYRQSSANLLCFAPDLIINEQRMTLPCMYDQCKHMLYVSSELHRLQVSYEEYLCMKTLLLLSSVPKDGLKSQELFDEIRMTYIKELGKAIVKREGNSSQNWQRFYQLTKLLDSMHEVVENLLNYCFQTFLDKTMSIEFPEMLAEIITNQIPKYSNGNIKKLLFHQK
How it was run: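 CHO-K1 cells expressing nuclear EA and GR-ED fragments of b-gal; compounds titrated up to 46 uM final, 2 h at 37 C. GR nuclear translocation read as complemented b-gal luminescence after 1 h RT detection.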

[5] = molecular target: Mitogen-activated protein kinase 10 (Mus musculus) (UniProt Q61831); assay: JNK3 AlphaScreen Assay (AID 530; active means well fitted curve in either direction with a large enough effect, not every such curve was filed as active;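 further: kinase came from lysate of stimulated human HepG2 cells; signal reports phosphorylation of biotinylated GST-cJun 1-79 at Ser73 with 10 µM ATP; on the % scale 0 is the no-effect control and ±100 the full control effect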)
How it was run: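 HepG2 lysate (IL-1b/TNFa pre-activated) + biotin-GST-cJun 1-79 + anti-pSer73 cJun; cpd titration, 15 min RT; ATP 10 uM start; Tris pH 7.6, MgCl2, DTT, vanadate; beads in EDTA buffer; AlphaScreen.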

[6] = molecular target: 3',5'-cyclic-AMP phosphodiesterase 4B (Homo sapiens) (UniProt Q07343); assay: qHTS Assay for Inhibitors of PDE-IV (AID 607; active means well fitted activation curve with a large enough effect in the main read-out, with a control signal flat, not every such curve was filed as active; further: % of control where 0% means no effect)
Sequence of 3',5'-cyclic-AMP phosphodiesterase 4B (Homo sapiens) (Q07343 whole entry, looked up): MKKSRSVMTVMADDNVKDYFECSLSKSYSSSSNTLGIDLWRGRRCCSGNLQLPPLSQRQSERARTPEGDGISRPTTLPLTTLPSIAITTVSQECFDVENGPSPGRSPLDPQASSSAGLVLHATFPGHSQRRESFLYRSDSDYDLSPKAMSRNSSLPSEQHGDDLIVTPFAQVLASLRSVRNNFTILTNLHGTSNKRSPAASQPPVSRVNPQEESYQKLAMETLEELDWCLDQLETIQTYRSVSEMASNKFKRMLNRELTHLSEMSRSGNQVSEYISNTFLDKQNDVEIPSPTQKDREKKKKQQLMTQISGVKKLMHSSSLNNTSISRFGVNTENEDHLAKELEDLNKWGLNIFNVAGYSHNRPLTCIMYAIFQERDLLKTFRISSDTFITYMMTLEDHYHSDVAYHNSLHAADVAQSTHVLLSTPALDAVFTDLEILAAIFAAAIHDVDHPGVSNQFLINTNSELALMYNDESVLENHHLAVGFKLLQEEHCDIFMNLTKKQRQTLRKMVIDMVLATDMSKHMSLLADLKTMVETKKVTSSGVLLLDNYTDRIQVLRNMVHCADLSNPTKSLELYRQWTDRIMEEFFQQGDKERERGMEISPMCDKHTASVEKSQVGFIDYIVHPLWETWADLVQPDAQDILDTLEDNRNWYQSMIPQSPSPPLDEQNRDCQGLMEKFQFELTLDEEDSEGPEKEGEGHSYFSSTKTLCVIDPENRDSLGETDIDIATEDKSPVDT
How it was run: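 Live HEK293 cells with a modified cyclic nucleotide-gated (CNG) channel report intracellular cAMP via membrane-potential dye fluorescence (ex 535/em 590 nm). Endogenous PDE-IV was targeted. Compounds were tested at up to 22.9 uM final; RO 20-1724 100 uM served as control.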

[7] = qHTS Assay for Lipid Storage Modulators (AID 1519; calls by dose curve); settings: Drosophila S3 cells, BODIPY lipid droplet/cell ratio, laser cytometry, cells loaded with oleic acid; for activity change, negative = inhibition: at 57.5 µM (top of the series)
How it was run: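 Cells seeded at 5,000 per well were treated with compounds over a concentration series and loaded with oleic acid (400 uM, as added). Lipid droplet fluorescence (488 nm excitation, 500-530 nm channel) was read by laser-scanning cytometry and normalized to 20 uM Triacsin C.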

[8] = Primary qHTS for small molecule stabilizers of the endoplasmic reticulum resident proteome: Secreted ER Calcium Modulated Protein (SERCaMP) assay (AID 1508630); further: on the % scale 0 is the no-effect control and ±100 the full control effect
How it was run: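 The SH-SY5Y reporter protocol was run at 3 concentrations up to 38.3 uM (primary) or 11 concentrations (follow-up): 16 h compound, 100 nM thapsigargin for 4 h, then extracellular luciferase luminescence.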

[9] = tested on: HIV-1 nucleocapsid protein NCp7 (binding to TG oligonucleotide); assay: HIV Nucleocapsid (AID 346; call rule not given here;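 further: potency means the concentration at half of the fitted maximal effect; potency is for inhibitors that block NC binding and lower polarization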); settings: HIV-1 NC / fluorescein-TGTGTGTG probe, fluorescence polarization
How it was run: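 Fluorescence polarization readout: labelled TG4xF oligo (10 nM) with 100 nM nucleocapsid protein, high-salt (250mM NaCl) Hepes pH 7.5 buffer containing zinc and fresh reducing agents. Compounds added by pin tool; incubation 1 hr, room temperature.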

[10] = molecular target: Cytochrome P450 1A2 (Homo sapiens) (UniProt P05177); assay: p450-cyp1a2 (AID 410; calls by dose curve;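 further: -100% = full effect of reference inhibitor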)
Sequence of Cytochrome P450 1A2 (Homo sapiens) (P05177 whole entry, looked up): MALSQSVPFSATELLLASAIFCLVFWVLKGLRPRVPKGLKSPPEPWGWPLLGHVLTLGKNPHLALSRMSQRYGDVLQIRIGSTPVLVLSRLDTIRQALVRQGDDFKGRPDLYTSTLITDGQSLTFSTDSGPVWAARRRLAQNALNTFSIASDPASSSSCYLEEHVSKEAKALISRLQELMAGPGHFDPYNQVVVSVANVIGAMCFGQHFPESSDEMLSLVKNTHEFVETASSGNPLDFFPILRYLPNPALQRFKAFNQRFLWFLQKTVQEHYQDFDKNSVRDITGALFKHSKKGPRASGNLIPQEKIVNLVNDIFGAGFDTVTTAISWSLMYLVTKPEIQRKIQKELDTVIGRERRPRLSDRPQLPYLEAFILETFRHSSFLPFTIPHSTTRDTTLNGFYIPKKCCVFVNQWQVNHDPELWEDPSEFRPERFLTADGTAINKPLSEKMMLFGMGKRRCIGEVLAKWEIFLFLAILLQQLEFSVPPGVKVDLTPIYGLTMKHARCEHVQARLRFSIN
How it was run: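 20nM CYP1A2, 100uM Luciferin-ME (=Km), 100mM KPO4; cpd 10 min RT; +NADPH regen, 60 min RT; stop/detect 20 min; luminescence. Normalized to furafylline 57 uM = full inhibition.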

[11] = molecular target: Cytochrome P450 2C9 (Homo sapiens) (UniProt P11712); assay: qHTS Assay for Inhibitors and Substrates of Cytochrome P450 2C9 (AID 883); further: on the % scale 0 is the no-effect control and ±100 the full control effect; nearly all actives have a fitted effect of over 60% in size
Sequence of Cytochrome P450 2C9 (Homo sapiens) (P11712 whole entry, looked up): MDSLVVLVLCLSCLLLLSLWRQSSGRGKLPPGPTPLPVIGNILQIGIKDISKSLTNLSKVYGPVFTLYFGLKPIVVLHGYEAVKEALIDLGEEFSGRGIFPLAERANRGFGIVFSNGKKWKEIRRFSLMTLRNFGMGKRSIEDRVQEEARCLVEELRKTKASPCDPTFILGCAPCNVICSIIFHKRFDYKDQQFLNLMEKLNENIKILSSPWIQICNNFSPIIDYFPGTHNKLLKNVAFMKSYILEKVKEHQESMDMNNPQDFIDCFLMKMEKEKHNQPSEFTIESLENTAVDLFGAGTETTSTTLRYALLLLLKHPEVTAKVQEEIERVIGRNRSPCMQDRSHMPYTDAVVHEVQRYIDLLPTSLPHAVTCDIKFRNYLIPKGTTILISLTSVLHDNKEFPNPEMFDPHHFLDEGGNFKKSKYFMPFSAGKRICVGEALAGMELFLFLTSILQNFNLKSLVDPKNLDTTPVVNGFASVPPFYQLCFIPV
How it was run: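 10nM CYP2C9 + 100uM Luciferin-H (=KM), 25mM KPO4; cpd 10 min 37C; NADPH regen, 60 min 37C; stop/detect with P450 Glo-Buffer 20 min; luminescence. Norm. to 57uM sulphaphenazole as full inhibition.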

[12] = molecular target: Cytochrome P450 3A4 (Homo sapiens) (UniProt P08684); assay: qHTS Assay for Activators of Cytochrome P450 3A4 (AID 885); further: nearly all actives have a fitted effect of over 65% in size
Sequence of Cytochrome P450 3A4 (Homo sapiens) (P08684 whole entry, looked up): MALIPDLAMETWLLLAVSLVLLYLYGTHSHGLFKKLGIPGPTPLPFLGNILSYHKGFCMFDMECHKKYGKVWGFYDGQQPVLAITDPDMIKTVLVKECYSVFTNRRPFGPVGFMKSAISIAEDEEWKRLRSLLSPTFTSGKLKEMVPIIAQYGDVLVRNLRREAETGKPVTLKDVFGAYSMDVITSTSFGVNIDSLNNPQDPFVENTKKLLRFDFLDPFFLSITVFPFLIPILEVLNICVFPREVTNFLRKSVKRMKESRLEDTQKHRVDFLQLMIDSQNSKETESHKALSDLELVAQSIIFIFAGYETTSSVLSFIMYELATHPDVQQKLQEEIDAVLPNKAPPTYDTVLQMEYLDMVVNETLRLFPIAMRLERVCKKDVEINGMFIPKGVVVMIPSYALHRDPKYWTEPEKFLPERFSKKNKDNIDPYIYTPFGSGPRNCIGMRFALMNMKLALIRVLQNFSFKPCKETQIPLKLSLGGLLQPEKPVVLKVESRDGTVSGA
How it was run: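 Using 20nM recombinant human CYP3A4 in potassium phosphate (200mM), substrate Luciferin-PPXE at 25uM, luminescent luciferin detection followed a 60-min RT NADPH reaction; data scaled to 57 uM ketoconazole.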

[13] = molecular target: Cytochrome P450 2D6 (Homo sapiens) (UniProt P10635); assay: qHTS Assay for Inhibitors and Substrates of Cytochrome P450 2D6 (AID 891); further: nearly all actives have a fitted effect of over 60% in size; further: potency means the concentration at half of the fitted maximal effect
Sequence of Cytochrome P450 2D6 (Homo sapiens) (P10635 whole entry, looked up): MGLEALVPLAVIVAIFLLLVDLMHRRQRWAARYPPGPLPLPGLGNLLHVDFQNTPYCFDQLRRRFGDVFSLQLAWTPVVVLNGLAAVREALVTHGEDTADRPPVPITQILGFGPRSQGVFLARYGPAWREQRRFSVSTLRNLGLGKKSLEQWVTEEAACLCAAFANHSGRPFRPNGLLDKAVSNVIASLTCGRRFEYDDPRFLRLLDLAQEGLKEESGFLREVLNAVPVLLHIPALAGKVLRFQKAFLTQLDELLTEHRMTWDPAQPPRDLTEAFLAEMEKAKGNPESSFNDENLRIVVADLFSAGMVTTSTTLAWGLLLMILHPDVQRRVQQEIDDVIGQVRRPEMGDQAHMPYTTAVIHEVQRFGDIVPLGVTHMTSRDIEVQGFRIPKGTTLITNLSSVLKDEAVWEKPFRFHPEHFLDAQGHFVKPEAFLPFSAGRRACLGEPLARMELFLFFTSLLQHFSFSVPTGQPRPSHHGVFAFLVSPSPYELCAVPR
How it was run: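 Luminescent read-out of luciferin formed by 5 nM human CYP2D6 demethylating 30 uM Luciferin-ME EGE (Km level) over 60 min at room temperature after NADPH regeneration addition. Data normalized to full inhibition by 1.43 uM quinidine.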

[14] = molecular target: Cytochrome P450 3A4 (Homo sapiens) (UniProt P08684); assay: qHTS Assay for Inhibitors and Substrates of Cytochrome P450 3A4 (AID 884); further: potency means the concentration at half of the fitted maximal effect; nearly all actives have a fitted effect of over 50% in size
How it was run: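 Luminescent readout of luciferin produced by CYP3A4 (20 nM) dealkylation of Luciferin-PPXE, 25 uM (its KM). NADPH-driven reaction ran 60 min at RT after 10 min compound preincubation; data scaled to 57 uM ketoconazole as 100% inhibition.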

[15] = Confirmation and Secondary Assay for Modulators of Hemoglobin Beta Chain Splicing at IVS2 654 locus (AID 910);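 further: HeLa cells stably carrying EGFP split by mutant beta-globin IVS2-654 intron; % of control where 0% means no effect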
How it was run: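 HeLa cells stably expressing EGFP interrupted by β-globin IVS2-654 intron, seeded overnight in Opti-MEM/2% FCS, then treated 2 days at 37 °C. Restored splicing read as total peak GFP intensity per well by laser scanning cytometry (488 nm excitation, 500–520 nm emission); 500 nM antisense PNA as control.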

[16] = molecular target: Ubiquitin carboxyl-terminal hydrolase 1 (Homo sapiens) (UniProt O94782); assay: Inhibitors of USP1/UAF1: Pilot qHTS (AID 504865);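 further: rhodamine fluorescence freed from ubiquitin-rhodamine substrate followed over time; top concentration of the series differs between compounds; on the % scale 0 is the no-effect control and ±100 the full control effect; nearly all actives have a fitted effect of over 35% in size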
Sequence of Ubiquitin carboxyl-terminal hydrolase 1 (Homo sapiens) (O94782 whole entry, looked up): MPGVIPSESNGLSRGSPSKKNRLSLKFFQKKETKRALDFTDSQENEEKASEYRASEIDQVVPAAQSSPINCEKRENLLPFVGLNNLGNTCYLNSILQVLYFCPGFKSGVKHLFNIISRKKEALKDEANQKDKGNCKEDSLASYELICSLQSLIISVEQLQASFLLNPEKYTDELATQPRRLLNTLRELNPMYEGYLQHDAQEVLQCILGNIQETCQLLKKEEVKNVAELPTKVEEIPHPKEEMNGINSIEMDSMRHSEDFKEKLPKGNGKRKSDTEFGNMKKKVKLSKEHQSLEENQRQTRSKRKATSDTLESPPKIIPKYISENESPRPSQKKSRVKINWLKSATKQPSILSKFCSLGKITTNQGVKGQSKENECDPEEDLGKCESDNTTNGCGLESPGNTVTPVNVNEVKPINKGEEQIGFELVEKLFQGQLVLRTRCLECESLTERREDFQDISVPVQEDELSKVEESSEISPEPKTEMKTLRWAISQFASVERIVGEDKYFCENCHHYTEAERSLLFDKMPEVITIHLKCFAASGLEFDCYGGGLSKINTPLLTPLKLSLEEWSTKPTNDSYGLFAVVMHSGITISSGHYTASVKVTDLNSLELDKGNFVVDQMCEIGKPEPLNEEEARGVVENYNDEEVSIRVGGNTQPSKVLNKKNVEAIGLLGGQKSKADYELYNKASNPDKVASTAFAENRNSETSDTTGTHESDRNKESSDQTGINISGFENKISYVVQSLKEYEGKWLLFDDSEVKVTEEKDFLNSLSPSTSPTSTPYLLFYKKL
How it was run: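 1nM USP1/UAF1 + cpd, 15 min RT; start w/ Ub-Rho 150nM final; kinetic FL 480/540 nm, 6 reads q60 s. Buffer 50mM HEPES pH 7.8, 0.5mM EDTA, 1mM TCEP, 0.01% Tween-20, 0.1 mg/ml BSA.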

[17] = molecular target: Lysosomal acid glucosylceramidase (Homo sapiens) (UniProt P04062); assay: Glucocerebrosidase-p2 (AID 348; in the data active means potency below about 10 µM; further: potency means the concentration at half of the fitted maximal effect); settings: purified GBA, blue fluorogenic substrate, 40 min
Sequence of Lysosomal acid glucosylceramidase (Homo sapiens) (P04062 whole entry, looked up): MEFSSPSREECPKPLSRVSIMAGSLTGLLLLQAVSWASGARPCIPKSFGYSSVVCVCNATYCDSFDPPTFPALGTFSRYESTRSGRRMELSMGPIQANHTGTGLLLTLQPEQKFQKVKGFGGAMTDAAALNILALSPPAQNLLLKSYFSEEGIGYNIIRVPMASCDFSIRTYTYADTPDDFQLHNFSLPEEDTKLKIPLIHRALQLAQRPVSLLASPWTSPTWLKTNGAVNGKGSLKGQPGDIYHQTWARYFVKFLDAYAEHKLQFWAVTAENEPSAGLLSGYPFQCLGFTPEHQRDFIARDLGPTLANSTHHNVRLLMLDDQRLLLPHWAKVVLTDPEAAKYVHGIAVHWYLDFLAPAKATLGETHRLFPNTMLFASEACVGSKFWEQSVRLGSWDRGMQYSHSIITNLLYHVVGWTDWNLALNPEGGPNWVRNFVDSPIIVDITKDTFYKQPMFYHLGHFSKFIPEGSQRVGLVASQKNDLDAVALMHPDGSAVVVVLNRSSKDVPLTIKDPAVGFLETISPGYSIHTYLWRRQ
How it was run: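 Normal human glucocerebrosidase (0.2 nM) with blue fluorogenic substrate (80 uM final) in citrate/phosphate pH 5.9 with 10mM sodium taurocholate, 0.01% tween-20; 40 min RT, NaOH/glycine stop; fluorescence Ex 365/Em 440; AC50 from a titration from 0.6 nM upwards.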

[18] = measured here: cell count channel max response
[19] = measured here: lipid channel max response

c1csc(CN2CCC3(CCNCC3)CC2)n1
inactive: outcome [1] | activity change, negative = inhibition [2] -5.8% | outcome [3] | Potency [4] > 46 µM | outcome [5] | Potency [6] | activity change, negative = inhibition [7] -2.74% | outcome [8]
11.7%: max response [7, 18]
11%: max response [7, 19]

N#Cc1cccc(NC(=O)N2CC[C@@]3(CCCN(C(=O)Oc4ccccc4)C3)C2)c1
inactive: Potency [9] > 4 µM | outcome [1] | Potency [10] | activity change, negative = inhibition [2] -14.8% | outcome [3] | Potency [4] > 46 µM | outcome [5] | Potency [6] | Potency [11] | Potency [12] | Potency [13] | outcome [8]

C=C(C)c1cc2cc(C(C)=O)c(O)cc2o1
19.8%: max response [7, 19]
inactive: Potency [12] | Potency [15] | activity change, negative = inhibition [7] 9.94% | Potency [16] | outcome [8]
active: Potency [14] 31.6 µM
9.32%: max response [7, 18]

O=C(Oc1ccccc1)N1CCC[C@@]2(CCN(C(c3ccccc3)c3ccccc3)C2)C1
active: Potency [13] 5.01 µM
inactive: Potency [9] > 20 µM | Potency [17] > 11.4 µM | outcome [1] | activity change, negative = inhibition [2] -12.9% | outcome [3] | Potency [4] > 46 µM | outcome [5] | Potency [6] | Potency [12] | outcome [8]
